Source: publication PMC7862700, “An all-to-all approach to the identification of sequence-specific readers for epigenetic DNA modifications on cytosine”

Tests used:
Assay in all cases: DAPPL (digital affinity profiling via proximity ligation, sequencing); 10 mM Tris-HCl pH 7.5, 50 mM NaCl, 1 mM DTT, 4% glycerol, room temperature, 30 min; GST-TFs on glutathione beads, 16-mer random dsDNA library, 0.1% formaldehyde crosslink after washing; high values mean tight binding
Settings in all cases: protein: recombinant; tags: N-terminal GST; dsDNA, one strand shown
[1] = target: T1, FLI1 (Homo sapiens, UniProt Q01543 1-452)
T1 sequence: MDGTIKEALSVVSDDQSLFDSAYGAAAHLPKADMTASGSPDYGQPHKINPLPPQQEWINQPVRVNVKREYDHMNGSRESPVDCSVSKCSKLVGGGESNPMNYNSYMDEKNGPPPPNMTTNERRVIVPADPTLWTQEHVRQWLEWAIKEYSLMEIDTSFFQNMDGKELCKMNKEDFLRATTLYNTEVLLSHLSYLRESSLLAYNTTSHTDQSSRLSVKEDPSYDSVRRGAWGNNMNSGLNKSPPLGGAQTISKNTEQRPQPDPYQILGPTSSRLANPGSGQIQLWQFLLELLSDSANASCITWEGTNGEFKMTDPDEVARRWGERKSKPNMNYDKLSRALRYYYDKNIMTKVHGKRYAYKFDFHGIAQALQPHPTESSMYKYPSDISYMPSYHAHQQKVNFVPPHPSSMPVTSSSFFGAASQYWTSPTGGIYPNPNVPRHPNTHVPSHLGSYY
How it was run: (§1)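 A tag-only sample was pooled with DNA-barcoded human transcription factors that had been expressed in yeast as GST fusions and captured on glutathione beads. The pools were incubated for 30 min at room temperature with 200 nmole of a random double-stranded 16-mer DNA library in Tris/NaCl/DTT/glycerol buffer, then washed, crosslinked with 0.1% formaldehyde, proximity-ligated (BsaI/T4 ligase, 1 h, 37 °C), PCR-amplified and sequenced on an Illumina NextSeq500. Binding signal is each hexamer's read frequency for a factor divided by its frequency for the tag-only sample.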

[2] = target: T2, ELK1 (Homo sapiens, UniProt P19419 1-428)
T2 sequence: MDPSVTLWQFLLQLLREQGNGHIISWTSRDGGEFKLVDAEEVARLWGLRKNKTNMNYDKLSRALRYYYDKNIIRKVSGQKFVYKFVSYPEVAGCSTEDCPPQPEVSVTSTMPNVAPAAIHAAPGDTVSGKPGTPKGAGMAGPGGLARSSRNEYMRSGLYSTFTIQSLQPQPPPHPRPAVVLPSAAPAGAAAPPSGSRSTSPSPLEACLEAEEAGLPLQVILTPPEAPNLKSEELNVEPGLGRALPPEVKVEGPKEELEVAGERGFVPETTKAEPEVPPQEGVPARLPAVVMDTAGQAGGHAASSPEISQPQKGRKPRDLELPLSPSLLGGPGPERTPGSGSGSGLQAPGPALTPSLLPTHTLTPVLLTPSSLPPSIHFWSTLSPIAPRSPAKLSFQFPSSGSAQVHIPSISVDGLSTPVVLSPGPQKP
How it was run: as §1

[3] = target: T3, GABPA (Homo sapiens, UniProt Q06546 1-454)
T3 sequence: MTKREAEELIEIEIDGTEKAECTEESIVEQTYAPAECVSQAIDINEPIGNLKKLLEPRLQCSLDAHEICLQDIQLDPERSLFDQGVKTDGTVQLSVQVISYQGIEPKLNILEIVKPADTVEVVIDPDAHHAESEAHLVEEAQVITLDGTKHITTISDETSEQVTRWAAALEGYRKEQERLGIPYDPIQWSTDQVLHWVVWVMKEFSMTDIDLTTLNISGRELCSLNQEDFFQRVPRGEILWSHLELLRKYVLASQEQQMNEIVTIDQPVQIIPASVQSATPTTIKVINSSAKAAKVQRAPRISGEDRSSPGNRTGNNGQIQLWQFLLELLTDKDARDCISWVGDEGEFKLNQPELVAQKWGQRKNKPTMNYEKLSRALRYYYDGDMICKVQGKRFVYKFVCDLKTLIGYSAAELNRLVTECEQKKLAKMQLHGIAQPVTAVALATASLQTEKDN
How it was run: as §1

[4] = target: T4, ERG (Homo sapiens, UniProt P11308 1-479)
T4 sequence: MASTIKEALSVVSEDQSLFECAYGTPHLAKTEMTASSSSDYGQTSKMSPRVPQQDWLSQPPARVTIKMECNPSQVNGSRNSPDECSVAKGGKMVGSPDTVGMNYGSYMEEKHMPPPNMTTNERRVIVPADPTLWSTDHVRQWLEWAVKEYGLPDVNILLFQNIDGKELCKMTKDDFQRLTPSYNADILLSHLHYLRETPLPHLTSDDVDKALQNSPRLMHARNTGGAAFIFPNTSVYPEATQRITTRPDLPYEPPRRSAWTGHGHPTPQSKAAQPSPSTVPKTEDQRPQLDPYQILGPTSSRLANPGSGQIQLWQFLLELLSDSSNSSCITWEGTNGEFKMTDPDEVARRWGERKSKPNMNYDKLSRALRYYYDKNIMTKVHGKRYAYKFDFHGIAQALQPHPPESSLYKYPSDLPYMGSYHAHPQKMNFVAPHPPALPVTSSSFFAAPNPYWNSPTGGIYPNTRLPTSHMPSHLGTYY
How it was run: as §1

[5] = target: ELF1 (Homo sapiens, UniProt P32519 1-619)
How it was run: as §1

[6] = target: T5, EHF (Homo sapiens, UniProt Q9NZC4 1-300)
T5 sequence: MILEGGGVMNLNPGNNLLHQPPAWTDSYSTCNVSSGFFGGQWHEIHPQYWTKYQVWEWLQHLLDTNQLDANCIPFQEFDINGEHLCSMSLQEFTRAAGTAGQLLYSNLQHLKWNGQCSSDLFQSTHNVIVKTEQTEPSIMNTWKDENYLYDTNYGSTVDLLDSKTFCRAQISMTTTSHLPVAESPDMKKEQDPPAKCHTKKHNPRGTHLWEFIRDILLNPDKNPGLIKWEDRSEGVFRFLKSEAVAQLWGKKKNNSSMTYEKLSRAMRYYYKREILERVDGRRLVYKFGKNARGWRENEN
How it was run: as §1

[7] = target: SPI1 (Homo sapiens, UniProt P17947 1-270)
How it was run: as §1

[8] = target: SPIB (Homo sapiens, UniProt Q01892 1-262)
How it was run: as §1

[9] = target: T6, ELK3 (Homo sapiens, UniProt P41970 1-407)
T6 sequence: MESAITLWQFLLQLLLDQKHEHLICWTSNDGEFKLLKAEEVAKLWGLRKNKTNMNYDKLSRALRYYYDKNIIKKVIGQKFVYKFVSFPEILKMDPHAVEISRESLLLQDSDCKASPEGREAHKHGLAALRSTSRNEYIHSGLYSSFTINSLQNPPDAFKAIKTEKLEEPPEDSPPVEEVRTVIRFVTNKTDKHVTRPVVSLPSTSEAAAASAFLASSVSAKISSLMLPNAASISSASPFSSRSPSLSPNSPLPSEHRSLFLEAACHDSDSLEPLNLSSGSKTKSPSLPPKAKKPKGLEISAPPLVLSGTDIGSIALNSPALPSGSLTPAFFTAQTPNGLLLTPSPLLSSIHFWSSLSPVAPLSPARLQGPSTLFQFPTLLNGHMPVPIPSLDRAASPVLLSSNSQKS
How it was run: as §1

Chain of SPIB (Q01892 whole entry): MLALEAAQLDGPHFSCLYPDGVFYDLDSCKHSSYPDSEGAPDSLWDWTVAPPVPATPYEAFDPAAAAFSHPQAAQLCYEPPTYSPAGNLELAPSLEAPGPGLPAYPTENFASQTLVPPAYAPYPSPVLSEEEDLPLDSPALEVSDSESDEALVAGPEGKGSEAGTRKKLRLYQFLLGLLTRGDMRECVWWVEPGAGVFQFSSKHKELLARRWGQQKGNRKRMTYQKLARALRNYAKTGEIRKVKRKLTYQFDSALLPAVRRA
Chain of ELF1 (P32519 whole entry): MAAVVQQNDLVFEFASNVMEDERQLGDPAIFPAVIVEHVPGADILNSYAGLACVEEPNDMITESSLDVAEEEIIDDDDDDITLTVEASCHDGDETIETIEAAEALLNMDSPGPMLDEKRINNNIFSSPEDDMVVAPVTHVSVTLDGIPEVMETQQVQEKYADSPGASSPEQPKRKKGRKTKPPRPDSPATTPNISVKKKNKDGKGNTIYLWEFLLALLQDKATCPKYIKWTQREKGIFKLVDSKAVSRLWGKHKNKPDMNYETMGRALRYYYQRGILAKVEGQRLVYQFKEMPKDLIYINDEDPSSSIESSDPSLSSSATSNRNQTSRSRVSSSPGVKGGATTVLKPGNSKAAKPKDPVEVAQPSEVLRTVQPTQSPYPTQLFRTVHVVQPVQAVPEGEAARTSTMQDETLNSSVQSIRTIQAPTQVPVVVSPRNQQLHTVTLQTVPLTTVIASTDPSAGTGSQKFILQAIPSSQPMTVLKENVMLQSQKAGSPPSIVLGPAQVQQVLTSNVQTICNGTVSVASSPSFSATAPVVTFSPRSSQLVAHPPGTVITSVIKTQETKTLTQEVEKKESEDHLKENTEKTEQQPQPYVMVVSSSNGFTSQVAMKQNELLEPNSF

## TAATGC
[1]
  binding signal: 1.26 fold enrichment (6-mer frequency, TF over GST control)
[2]
  binding signal: 1.22 fold enrichment (6-mer frequency, TF over GST control)
[3]
  binding signal: 1.26 fold enrichment (6-mer frequency, TF over GST control)
[4]
  binding signal: 1.18 fold enrichment (6-mer frequency, TF over GST control)
[5]
  binding signal: 1.16 fold enrichment (6-mer frequency, TF over GST control)
[6]
  binding signal: 1.22 fold enrichment (6-mer frequency, TF over GST control)
[7]
  binding signal: 1.1 fold enrichment (6-mer frequency, TF over GST control)
[8]
  binding signal: 1.24 fold enrichment (6-mer frequency, TF over GST control)
[9]
  binding signal: 1.29 fold enrichment (6-mer frequency, TF over GST control)
